The results in this text go back to PubChem BioAssay AID1794808 (University of Kansas High Throughput Screening Laboratory, 2022).

The campaign covered roughly 210,000 compounds. About 520 (0.25%) were called active. The sample holds actives, similar compounds and a random draw of the others, so the mix is not that of the screen. Unmarked numbers belong to inactive results. Cut-off read from the data, not from the text of the source: active = inhibition above about 50%; inactive = the rest.

For orientation: inhibition means the change of the read-out against control, counted positive when it falls.

The assay has as its system Plasmodium falciparum apicoplast DNA polymerase (apPOL). Description: Pf-apPOL inhibitors, biochemical, fluorescence (AID 1794808). Particulars: Recombinant Pf-apPOL, molecular beacon fluorescence, 1.5 h; at 10 µM; hits give high values.
`Cc1ccc(CC(=O)NC2CCN(c3cc(C)cc(C)c3)C2=O)cc1` (stereo not given): the inhibition is -5.7%.

In the case of `CN1CCC(N2CCN(C(=O)C3CCc4sc(C(=O)N5CCCC5)cc4C3)CC2)CC1` (stereo not given), the inhibition is -2.3%.

For `O=C(NCCc1ccccc1)C1CCN(S(=O)(=O)c2ccc(Br)cc2)CC1`, the inhibition is 98.3% (active).

Consider `CCCNc1cc(N2CCC(CCC(=O)NC(C)C)CC2)ncn1`, for which the inhibition was -1.9%.

Take `COc1cc(C(=O)Nc2c3c(nn2-c2ccc(C)cc2C)CS(=O)(=O)C3)cc(OC)c1OC`: the inhibition is -2.5%.

Regarding `Cc1cccc(NC(=O)c2cc3c(CO)cnc(C)c3oc2=Nc2ccc3c(c2)OCO3)c1`, the inhibition was -0.2%.

In the case of `CN1CCN(C(=O)C2CCC(=O)N2Cc2ccccc2Cl)CC1` (stereo not given), the inhibition is -11.4%.

Consider `Cc1nc(-c2ccccc2)sc1C(=O)ON=C(N)c1ccc([N+](=O)[O-])o1`, for which the inhibition is 11.5%.

As to `CCN(CC)CCNC(=O)C(=O)NCC1OCCN1S(=O)(=O)c1ccc(F)cc1` (stereo not given), the inhibition is -1.4%.

Consider `Cc1cc(C)cc(-c2nc(-c3ccc4c(c3)oc(=O)n4C)no2)c1`, for which the inhibition was 0.7%.

With `CC(C)(C)C(O)CCNC(=O)C(=O)NCc1ccccc1` (stereo not given), the inhibition was -5.8%.

In the case of `O=C(NCC(O)c1ccsc1)c1cccc2ccccc12` (stereo not given), the inhibition is -3.1%.

As for `Cc1ccccc1-n1nc2c(c1NC(=O)c1c(F)cccc1Cl)CS(=O)(=O)C2`, the inhibition is -3.3%.

Turning to `NC(=O)c1cc2cc(Br)ccc2oc1=Nc1ccc(F)cc1`, the inhibition is 5.9%.

With `COC(=O)Nc1nc(CC(=O)NCc2ccco2)cs1`, the inhibition is -1.8%.

`CN(C)c1ccc(/C=C(\C#N)c2ccc([N+](=O)[O-])cc2)cc1Br`: the inhibition was -5.5%.

For the molecule `Fc1ccc(-c2nc(-c3ccc(Cl)cc3)no2)cc1`, the inhibition was -2.6%.

As to `CC(=O)Nc1ccc(C(=O)N2CCN(c3cccc(Cl)c3)CC2)cc1`, the inhibition is 9.7%.

With `CNC(=O)CSc1nc2ccccc2[nH]1`, the inhibition was -7.9%.

Take `O=C(c1ccc([N+](=O)[O-])cc1)N1CCN(c2cccc(Cl)c2)CC1`: the inhibition is -2.7%.

`Cc1ccc(C(=O)N2CCN(c3ccc(F)c(Cl)c3)C(=O)C2C)cc1` (stereo not given): the inhibition was 69.1% (active).

In the case of `Cc1ccsc1/C=C(\C(=O)NCc1cccnc1)S(=O)(=O)c1ccccc1`, the inhibition was 2.5%.

For `COc1ccc(C2=NOC(C(=O)N3CCCc4ccccc43)C2)cc1OC` (stereo not given), the inhibition is -3.1%.

As to `CC1C(=O)N(c2cccc(F)c2)CCN1C(=O)c1ccc(Cl)cc1` (stereo not given), the inhibition is -2.7%.

In the case of `O=C(Cc1ccc(F)cc1)N1CCC(Nc2cccn3ncnc23)CC1`, the inhibition is -7.3%.

Regarding `COc1ccc2nc(SCC(=O)NCc3cccs3)[nH]c2c1`, the inhibition was -5.8%.

Turning to `O=C(c1ccncc1)N1CCCC(c2nc(-c3ccc(F)cc3)n[nH]2)C1` (stereo not given), the inhibition was 10%.

For `COc1cccc(-c2n[nH]c(C)c2NC(=O)C(C)C)c1`, the inhibition was -6.9%.

`CCCCC(NC(C)=O)C(=O)O` (stereo not given): the inhibition was 4.1%.

In the case of `Cn1nc(-c2nnc(-c3ccccc3Cl)o2)c2c1CCN(C(=O)CCc1ccccc1)C2`, the inhibition is -2.8%.

Consider `Cc1nc(-c2ccncc2)nc2c1CC(=O)N2C1CCCC1`, for which the inhibition is -7.5%.

With `Cc1nc2c(ccc3nc(NC(=O)NCc4cccs4)sc32)s1`, the inhibition was -4.8%.

On to `O=C(Nc1ccc(Br)cn1)c1ccc([N+](=O)[O-])cc1Cl`, for which the inhibition was 81.8% (active).

Regarding `O=C(c1ccc(OCC2CCCN(C(=O)c3ccccn3)C2)cc1)N1CCCC1` (stereo not given), the inhibition was 3.1%.

As for `O=C(NCCCNc1ccc([N+](=O)[O-])cc1Cl)c1ccccc1Br`, the inhibition is 4.9%.

Consider `CCc1ccc(NC(=O)CCS(=O)(=O)c2ccc(Br)s2)cc1`, for which the inhibition was -6.3%.

Turning to `Cc1cccc(NS(=O)(=O)c2c(C)n[nH]c2C)c1C`, the inhibition is -1.5%.

Regarding `O=[N+]([O-])c1ccc(-c2noc(COc3ccc(Cl)cc3Cl)n2)cc1`, the inhibition was 1.6%.

Regarding `O=C(c1cc(F)cc(F)c1)N1CCC(c2cnn(-c3cccc(F)c3)c2)CC1`, the inhibition is -5.6%.

Turning to `O=C(Nc1ccc(Cl)cc1)NC1(C(F)(F)F)Oc2ccccc2O1`, the inhibition is 1.5%.

On to `O=C1C(Nc2ccccc2)=CC(c2ccc([N+](=O)[O-])cc2)N1c1ccccc1` (stereo not given), for which the inhibition was 8.9%.

In the case of `CCN(CC)C(=O)C1CCCN(Cc2ccccc2OC)C1` (stereo not given), the inhibition is -2.5%.

Turning to `O=C(NCCc1ccccc1)C1CCN(CC2CCCCC2)CC1`, the inhibition was 12.9%.

Turning to `Cc1cc(NC(=O)N2CC3CCCN3c3ccccc32)ccc1Br` (stereo not given), the inhibition is 0.1%.

`C(=Nc1ccccc1-n1cccc1)c1cnc(-c2ccccc2)[nH]1`: the inhibition was -2.2%.

For `Cc1cccc(N2CCN(C(=O)c3ccc(F)cc3)C(C)C2=O)c1` (stereo not given), the inhibition was 0.4%.

`COc1ccc(/C=C2\N=C(c3cc(OC)c(OC)c(OC)c3)OC2=O)cc1`: the inhibition is -0.6%.

For the molecule `Cc1cccc(NC(=O)CSc2nccn2C)c1C`, the inhibition was -4.4%.

With `O=C(Nc1ccncc1)c1ccc([N+](=O)[O-])cc1Cl`, the inhibition is 0.3%.

As to `Cc1cccc(S(=O)(=O)N2CCSC2c2ccccc2)c1` (stereo not given), the inhibition is 95.2% (active).

Consider `Nc1cc2c(cc1[N+](=O)[O-])OCCOCCOc1ccc([N+](=O)[O-])cc1OCCOCCO2`, for which the inhibition is -0.2%.

With `O=C(NCCC1=CCCCC1)C(=O)NCC(c1ccc2c(c1)OCO2)N1CCOCC1` (stereo not given), the inhibition is -1.8%.

As to `O=C(Nc1cc(F)c2nc(N3CCCC3)ccc2c1)c1cccc(F)c1`, the inhibition was 0.1%.

Consider `CC(=O)N1CCc2cc(N3CC(C(=O)Nc4cccc(F)c4)CC3=O)ccc21` (stereo not given), for which the inhibition was -3.7%.

With `CCn1cc(C2=CCN(S(=O)(=O)c3cccc(C)c3)CC2)c2cccnc21`, the inhibition was -11%.

On to `Cc1ccc2c(c1)C(=O)C(=O)S2`, for which the inhibition is 53.9% (active).

As to `O=C(NCc1cccc(F)c1)C1CCc2sc(C(=O)N3CCCC3)cc2C1` (stereo not given), the inhibition is -2.5%.

For `COc1cccc2sc(=NC(=O)c3cccc(F)c3)n(C)c12`, the inhibition was 2.7%.

As for `O=C(CCCC1=NS(=O)(=O)c2ccccc2N1)Nc1cccc(C(=O)O)c1`, the inhibition is -7.1%.

Take `COc1ccc2nc(SCC(=O)c3ccc(Cl)c(Cl)c3)[nH]c2c1`: the inhibition is 79.6% (active).

As for `CCn1c(C2CCN(S(=O)(=O)c3cc(OC)ccc3OC)C2)nc2cccnc21` (stereo not given), the inhibition was -5.5%.

Regarding `Cc1cccc(NC(=O)N2CC(c3nc(C)no3)C3(CCOCC3)C2)c1` (stereo not given), the inhibition is -0.4%.

For `O=C(C1CC1)N1CCC(COCc2ccccc2)CC1`, the inhibition was -12.6%.

For `Cc1ccc(-n2cc(C(=O)N3CCCCC3)nn2)cc1C`, the inhibition was -2.2%.

As to `O=C(Cc1ccsc1)N1CCn2cnnc2C1`, the inhibition was 0.2%.

As for `Cc1nc(N2CCC(C(N)=O)CC2)nc(NCc2ccco2)c1[N+](=O)[O-]`, the inhibition was -9.6%.

On to `COc1ccccc1N1CCN(CC(=O)Nc2ncc(C)s2)C1=O`, for which the inhibition was -2.4%.

`CCN(CC)S(=O)(=O)c1ccc(C(=O)Nc2c3c(nn2-c2ccc(C)cc2)CSC3)cc1`: the inhibition is 3.5%.

Consider `CCCNc1cc(N2CCCC(CCC(=O)Nc3ccc4c(c3)OCCO4)C2)ncn1` (stereo not given), for which the inhibition is -2.1%.

Take `CCn1ccc(C(=O)N2CCCC2c2cccc(F)c2)n1` (stereo not given): the inhibition was -3.5%.

`CCNC(=O)c1nsc2ccc(C)cc12`: the inhibition was -1.8%.

On to `CC(C)CNS(=O)(=O)c1ccc2nc(NC(=O)c3ccco3)sc2c1`, for which the inhibition is 45.1%.

With `COc1ccc2nc(SC)[nH]c2c1`, the inhibition was -6.5%.

Turning to `O=C(NCCc1ccccc1)C1CCN(S(=O)(=O)c2ccc(Br)s2)CC1`, the inhibition was -9%.

Take `CCS(=O)(=O)Oc1ccccc1-c1nc2cc(Cl)ccc2o1`: the inhibition was -3.6%.

`Cc1nccn1Cc1nc(-c2ccc(F)c(Br)c2)no1`: the inhibition is -2.5%.

For `COc1ccc(C(C)=C2SC(=S)N(CCC(=O)O)C2=O)cc1`, the inhibition is 3.2%.

Consider `COC(=O)c1ccccc1OC1OC(CO)C(O)C(O)C1NC(C)=O` (stereo not given), for which the inhibition was 1.3%.

`Cc1ccc(-n2cc(C(=O)Nc3ccc4c(c3)OCCO4)c3ccccc3c2=O)cc1C`: the inhibition is -2.6%.

With `CCn1c(-c2cc(NC(=O)c3ccncc3)n[nH]2)cc2ccccc21`, the inhibition is -0.8%.

For the molecule `Cc1ccc(C)c(OCC(=O)Nc2ccccc2C(N)=O)c1`, the inhibition was 4.8%.

For `O=C(Nc1nnc(CSCc2ccccc2)s1)c1ccc(F)cc1`, the inhibition is -1.1%.

As for `O=C(Nc1ncc(Cc2cccc(C(F)(F)F)c2)s1)c1ccc(-n2cnnn2)cc1`, the inhibition is -2.3%.

As to `CC(C)c1cccc(N2C=C(C#N)S(=O)(=O)c3c(F)cccc32)c1`, the inhibition was -0.6%.

Consider `Cc1cccc(CN2CCCn3nc(C(=O)Nc4ccccc4C)cc3C2=O)c1`, for which the inhibition was -2.2%.

Regarding `O=C(CS(=O)(=O)CC(=O)c1ccccc1)c1ccccc1`, the inhibition was -2.4%.

On to `O=C(Nc1ccc(F)c(Cl)c1)c1noc2c1CCCCC2`, for which the inhibition was -2.8%.

In the case of `Cc1cccc(OCCNC(=O)CSc2ccc(C(F)(F)F)cc2[N+](=O)[O-])c1`, the inhibition is -4.3%.

Consider `O=C(Cn1nnc2ccccc21)NCCSCc1ccco1`, for which the inhibition was 9.1%.

For the molecule `O=C(NCCc1ccccc1)N1CCC(n2c(-c3ccoc3)nc3cccnc32)C1` (stereo not given), the inhibition is -2%.

For `Cn1c(=O)c2c(-c3ccccc3)n(-c3cccc([N+](=O)[O-])c3)cc2n(C)c1=O`, the inhibition is 0.3%.

Regarding `Cc1ccc(C(=O)N2CCC(CCOc3ccc(F)cc3)CC2)s1`, the inhibition is 4.5%.

Regarding `COc1ccc(/C=C2/C(=O)N(c3ccccc3)N=C2C)c(OC)c1`, the inhibition was 2.6%.

Turning to `O=C1CC(NCc2ccc3c(c2)OCO3)C(=O)N1c1ccc(OC(F)(F)F)cc1` (stereo not given), the inhibition is 0.2%.

Take `COc1ccc(C2=NOC(C(=O)NCCc3ccccc3)C2)cc1OC` (stereo not given): the inhibition was -10.3%.
